# Reference: PubChem BioAssay AID1508600 (Functional Genomics Laboratory (NCATS/FGL), 2020)
# The campaign covered roughly 53,000 sequences. About 3,700 (7%) were called active. Shown is part of a subset that was picked to be rich in actives. A number with no mark means an inactive call.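 The calls were made as follows: active = gene knockdowns whose robust z-score for IL-1 alpha signal is at least 2 or at most -2, so actives lie on both sides; inactive = the rest.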
# Assay: Components of the Cytosolic LPS Sensing Pathway: Gene Identification via Genome-wide siRNA Screen;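 also: robust z of the log signal after scaling to non-targeting control siRNA wells of the plate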
# Conditions: RAW264.7 macrophages, IL-1a HTRF, actives lie on both sides, screened at 100 nM (by protocol), cells primed 5 h with Pam3CSK4 first
# Outline: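 Three distinct siRNAs per gene were tested singly at 100 nM in RAW264.7 macrophages. Following Pam3CSK4 priming and 24 hour LipidA transfection, IL-1a secretion was read by HTRF.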
row,Sequence,z-score
1,GGAGUGCUGAUAAAAGAAGTT against Atp5mpl,-0.952
2,GGUAUGACUUGCUCUUUAUTT against Rnpep,-0.881
3,CGUGCAGUGUGCUUCACAATT against Smarcad1,-1.89
4,CGGAUAACAAAAGUAGCAATT against Trp53rka,0.276
5,GGCUCAGAUCAGAACUACGTT against Inpp4a,-0.129
6,GCAGCAACAUUCUUUGGAUTT against Adk,0.986
7,CCGACAGCUCUAAAGGAACTT against Celf6,0.838
8,CCUGUACCCGAACAUACCATT against Fabp12,-1.06
9,GGUCUCAAUAAACUUCAGGTT against Mfap4,0.926
10,GGUGAUACCUCUGUCCUGGTT against Exosc5,-1.17
11,GGAAAGAGGGUUUAUUUUGTT against 4930556L07Rik,0.919
12,GCAACUGUUACUUCUCAACTT against Lrif1,0.598
13,GGAUCAAUCCACAGACGACTT against Dbr1,1.56
14,CCAAGUUUAACAUCCAGGGTT against Pfkm,-0.126
15,GGAGAACCAUAAUAAGAGUTT against Tnfrsf26,-2.88 (active)
16,GCUGGAGAUCUAAAAACAGTT against Mphosph10,1.54
17,GCUCUCAGCAAAAACCGAGTT against Kif26b,2.98 (active)
18,GGGUGCUGAACAGUCACAATT against Rab12,0.717
19,AUUUCUGUAAGGCAAAUGUTT against Olfr970,-0.454
20,CCCAACACAAUAUUUGCCATT against Nfyc,0.019
21,CCAUUGACACCUUAAAUAUTT against Cnot3,0.131
22,GCUAGUGUGAUACCAUUUATT against Nab1,1.63
23,GGAUGUGUCAGGAAAAUAGTT against Ctsm,-0.176

row,Sequence,z-score
1,CCAGAUGUCGGCAGAUAACTT against Pold4,0.446
2,CCCAGUUGCUAUGCUUGACTT against Defb37,1.68
3,GGACCACGCAAAAGAAUAUTT against Mtss1,0.0212
4,GCUUGUAAAUGGAACGACATT against 0610012G03Rik,-0.69
5,GGUGGACAAGGAGAGGACUTT against H2-Q1,0.109
6,CCUCAUCGAUGCACUACCCTT against Lrfn4,-0.338
7,GGCUCUCUGUCUGGAAAAGTT against Vcan,-1.25
8,GCACUUUCCUUUAUUGUGUTT against Fam117a,-1.41
9,GGACACUGUACAGAAGCUGTT against Asb18,-2.31 (active)
10,GGUAACAAACCGAAAGUAUTT against Polr3k,-0.539
11,CGACUCUUACCAACCUUUUTT against Lhx2,0.477
12,GGGAAUCAUGAUAUGUUUCTT against Tmem186,-0.217
13,CCUGGUAAUCACAAUUUCGTT against Tor1b,-0.655
14,GGGAUGUUCUUCAAUCCUGTT against Hecw2,0.0154
15,CGAGCUUUGAAAGUUUAAUTT against Pcsk2,0.591
16,GGAGUCCUGAAGAAUAAAGTT against Tff3,-0.0657
17,GGCUUUCAAGAGCAAUCCCTT against Man2b2,-2.21 (active)
18,GGUGUGUGGCCAGAAAGUUTT against Sfi1,-2.83 (active)
19,GGCCCAGGAUAUUUUAGUUTT against Atg9b,-0.553
20,CCCUGAGAAGGAUGCGAAATT against Mgat4b,0.44
21,GCCAAACGUGGGUUUGAUATT against Ccna1,4.74 (active)
22,CGAAAGCUAAACUAAAAGATT against Stimate,0.539
23,CCUGCCAUAGUUAGUUUUUTT against Khdc1a,7.91 (active)

row,Sequence,z-score
1,GCCACACGACAUGUGAUUCTT against C2cd4c,-0.0403
2,CGUAAUACAAUCCAGUUCATT against Aqr,-2.18 (active)
3,GCCGGUGACUUUCUAAUUUTT against Yrdc,-1.32
4,CCGCCUGGAUAAUUAUGAUTT against Cltc,0.309
5,CCCAUACUGUCACUUUAAGTT against H2bc8,-2.23 (active)
6,GGGUAAUAGACCAUUUCUUTT against Olfr124,0.255
7,GGAACUUACAUGAAUUCCATT against Slco1a4,-0.229
8,CGUGGUUGAACUUUGUCCGTT against C1qtnf12,-0.569
9,GGACAGAGGACAAGCAGAATT against Ghrl,-0.532
10,GGAUGAGAGAAAGUUACCCTT against Tspo2,-2.78 (active)
11,GGUGAAGAAAGUCAAGAAGTT against Spi1,-2.46 (active)
12,GCUGGCUGUUUCACUACAGTT against Tdh,3.19 (active)
13,GGUCUUAAUCUCAGGAUGATT against Car5a,-0.294
14,CUUCUUGGUGGGUCUGACUTT against Taar7e,-2.63 (active)
15,GUGAAGAAAGCACUGUUGATT against Olfr978,0.387
16,GCCAUGUAGCACGUAACAGTT against Haus6,-0.368
17,GGUUGUGAUGUGGUGGUCATT against Mdh2,1.3
18,GGGAAGAAGACUGACAAGCTT against Lars,2.03 (active)
19,GCAUGUUUACGUUCCUGACTT against Slc2a12,-0.0386
20,GGUUAAAGUCCUUCAGUAUTT against Tubb3,2.83 (active)
21,GGUGUCAACUUUAUUCUUUTT against Rab1a,0.813
22,GGACCAGCUUGAAGCUGAATT against Atl2,0.388
23,GGAGAUCUCCAUCAUCACCTT against Usp50,-1.52
